In the supplement of paper PMC9262897, “Low-cost anti-mycobacterial drug discovery using engineered E. coli” (Nature Communications, 2022):
Where a name gives a salt, the structure may show the parent alone. ± gives the standard deviation of the averaged measurements.

How the values were obtained:
Test in all cases: growth (OD600 after 10 h); higher = more growth (less inhibition)
[1] = test system: E. coli TESEC Alr+ wild-type control; conditions: compound 0.1 mM; raw OD600 reference: median of DMSO wells 0.241, cell-free background 0.041
Description: (§1)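 TESEC Mtb Alr E. coli, or the Alr+ wild-type control, in 384-well plates with Prestwick library compounds at 0.1 mM and 1% DMSO, across arabinose induction levels of 1E3 to 1E7 nM. Growth is read as OD600 after 10 h at 37 °C in triplicate biological replicates.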

E. coli TESEC Mtb Alr [2] = conditions: compound 0.1 mM
Description: as §1

E. coli TESEC Mtb Asd = conditions: compound 0.1 mM
Description: (§2)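 TESEC E. coli strains in which the native enzyme is deleted and replaced by arabinose-inducible Mtb Asd, DapB, CysH or TrpD, each grown in its selective medium. Strains were screened against the Prestwick library at 0.1 mM and 1% DMSO in 384-well format at low and high arabinose induction. Growth is read as OD600 after 10 h in triplicate.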

E. coli TESEC Mtb DapB = conditions: compound 0.1 mM
Description: as §2

[3] = test system: E. coli TESEC Alr+ wild-type control; conditions: compound 0.1 mM; raw OD600 reference: median of DMSO wells 0.49, cell-free background 0.052
Description: (§3)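 TESEC Mtb Alr E. coli (ΔaraC ΔtolC ΔentC Δalr ΔdadX, arabinose-inducible Mtb Alr) or the Alr+ wild-type control strain, grown in defined M9-fructose medium without D-alanine in 96-well plates with Prestwick library compounds at 0.1 mM and 1% DMSO. Low Alr induction is 0.1 µM arabinose and high induction is 10 mM arabinose.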

E. coli TESEC Mtb Alr [4] = conditions: compound 0.1 mM; remark: listed apart in the source
Description: as §3

[5] = arabinose 1000 nM, raw OD600 reference: median of DMSO wells 0.294, cell-free background 0.041
[6] = arabinose 10000 nM, raw OD600 reference: median of DMSO wells 0.264, cell-free background 0.041
[7] = arabinose 100000 nM, raw OD600 reference: median of DMSO wells 0.201, cell-free background 0.041
[8] = arabinose 1000000 nM, raw OD600 reference: median of DMSO wells 0.193, cell-free background 0.041
[9] = arabinose 10000000 nM, raw OD600 reference: median of DMSO wells 0.146, cell-free background 0.041
[10] = arabinose induction (level): High, raw OD600 reference: median of DMSO wells 0.331, cell-free background 0.041
[11] = arabinose induction (level): Low, raw OD600 reference: median of DMSO wells 0.417, cell-free background 0.041
[12] = arabinose induction (level): High, raw OD600 reference: median of DMSO wells […], cell-free background 0.041
[13] = arabinose induction (level): Low, raw OD600 reference: median of DMSO wells 0.227, cell-free background 0.041
[14] = arabinose 100 nM, raw OD600 reference: median of DMSO wells 0.413, cell-free background 0.052
[15] = arabinose 10000000 nM, raw OD600 reference: median of DMSO wells […], cell-free background 0.052

Compound | growth [1] | growth (E. coli TESEC Mtb Alr [2]; [5]) | growth (E. coli TESEC Mtb Alr [2]; [6]) | growth (E. coli TESEC Mtb Alr [2]; [7]) | growth (E. coli TESEC Mtb Alr [2]; [8]) | growth (E. coli TESEC Mtb Alr [2]; [9]) | growth (E. coli TESEC Mtb Asd; [10]) | growth (E. coli TESEC Mtb Asd; [11]) | growth (E. coli TESEC Mtb DapB; [12]) | growth (E. coli TESEC Mtb DapB; [13]) | growth [3] | growth (E. coli TESEC Mtb Alr [4]; [14]) | growth (E. coli TESEC Mtb Alr [4]; [15])
CO[C@]12C[C@@H](COC(=O)c3cncc(Br)c3)CN(C)[C@@H]1Cc1cn(C)c3cccc2c13 [Nicergoline] | 0.174 ± 0.0043 | 0.184 ± 0.0071 | 0.194 ± 0.0054 | 0.223 ± 0.0047 | 0.102 ± 0.0052 | 0.184 ± 0.0056 | 0.221 ± 0.021 | 0.279 ± 0.056 | 0.227 ± 0.014 | 0.277 ± 0.028 | 0.481 ± 0.049 | 0.416 ± 0.005 | 0.268 ± 0.015
C=C(C)[C@@H]1[C@H]2OC(=O)[C@@H]1[C@]1(O)C[C@H]3O[C@]34C(=O)O[C@H]2[C@]14C [Picrotoxinin] | 0.253 ± 0.0051 | 0.314 ± 0.023 | 0.2631 ± 0.002 | 0.215 ± 0.023 | 0.186 ± 0.0029 | 0.138 ± 0.0029 | 0.343 ± 0.016 | 0.461 ± 0.003 | 0.197 ± 0.0075 | 0.216 ± 0.0066 | 0.479 ± 0.082 | 0.401 ± 0.011 | 0.351 ± 0.0093
CCCC[N+]1(C)[C@@H]2CC(OC(=O)[C@H](CO)c3ccccc3)C[C@H]1[C@@H]1O[C@@H]12 (some centres undefined) [Butylscopolammonium (n-) bromide] | 0.225 ± 0.0045 | 0.296 ± 0.012 | 0.2707 ± 0.0023 | 0.189 ± 0.01 | 0.185 ± 0.0011 | 0.132 ± 0.0029 | 0.372 ± 0.073 | 0.412 ± 0.034 | 0.216 ± 0.011 | 0.232 ± 0.015 | – | 0.405 ± 0.0075 | 0.338 ± 0.021
C[C@@]12N[C@@H](Cc3ccccc31)c1ccccc12 [(-)-MK 801 hydrogen maleate] | 0.226 ± 0.014 | 0.29 ± 0.013 | 0.247 ± 0.0096 | 0.138 ± 0.0052 | 0.113 ± 0.0073 | 0.132 ± 0.0029 | 0.244 ± 0.014 | 0.514 ± 0.039 | 0.213 ± 0.036 | 0.221 ± 0.018 | 0.564 ± 0.017 | 0.412 ± 0.017 | 0.2863 ± 0.0016
Oc1ccc2c3c1O[C@H]1[C@@H](O)CC[C@@]4(O)[C@@H](C2)N(CC2CCC2)CC[C@]314 [Nalbuphine hydrochloride] | 0.233 ± 0.0039 | 0.262 ± 0.028 | 0.2664 ± 0.0015 | 0.183 ± 0.024 | 0.1753 ± 0.0013 | 0.135 ± 0.0094 | 0.381 ± 0.095 | 0.453 ± 0.036 | 0.195 ± 0.011 | 0.214 ± 0.029 | – | 0.4293 ± 0.0018 | 0.351 ± 0.015
COc1ccc(C(CN(C)C)C2(O)CCCCC2)cc1 (centres undefined) [Venlafaxine] | 0.219 ± 0.015 | 0.301 ± 0.016 | 0.251 ± 0.01 | 0.185 ± 0.013 | 0.178 ± 0.0042 | 0.137 ± 0.0036 | 0.436 ± 0.066 | 0.459 ± 0.032 | 0.207 ± 0.0032 | 0.22 ± 0.016 | – | 0.415 ± 0.0048 | 0.338 ± 0.025
NCCc1c[nH]c2ccc(O)cc12 [Serotonin hydrochloride] | 0.231 ± 0.013 | 0.297 ± 0.011 | 0.269 ± 0.0069 | 0.198 ± 0.036 | 0.201 ± 0.0049 | 0.145 ± 0.0029 | 0.361 ± 0.022 | 0.405 ± 0.091 | 0.209 ± 0.011 | 0.237 ± 0.0078 | – | 0.407 ± 0.02 | 0.338 ± 0.054
C[N+](C)(C)CCCCCCCCCC[N+](C)(C)C [Decamethonium bromide] | 0.246 ± 0.0085 | 0.286 ± 0.015 | 0.2525 ± 0.0016 | 0.214 ± 0.022 | 0.208 ± 0.003 | 0.13 ± 0.0017 | 0.369 ± 0.032 | 0.444 ± 0.043 | 0.234 ± 0.021 | 0.242 ± 0.0099 | – | 0.39 ± 0.017 | 0.376 ± 0.022
CCN(CC)C(C)C(=O)c1ccccc1 (centres undefined) [Amfepramone hydrochloride] | 0.25 ± 0.0034 | 0.259 ± 0.051 | 0.261 ± 0.014 | 0.179 ± 0.027 | 0.187 ± 0.0038 | 0.141 ± 0.0089 | 0.256 ± 0.064 | 0.447 ± 0.047 | 0.202 ± 0.018 | 0.218 ± 0.021 | 0.556 ± 0.038 | 0.411 ± 0.0098 | 0.325 ± 0.016
O=c1c2ccccc2[se]n1-c1ccccc1 [Ebselen] | 0.067 ± 0.0015 | 0.295 ± 0.02 | 0.261 ± 0.0064 | 0.236 ± 0.027 | 0.224 ± 0.017 | 0.164 ± 0.0046 | 0.0698 ± 0.0046 | 0.061 ± 0.008 | 0.22 ± 0.027 | 0.249 ± 0.014 | 0.538 ± 0.076 | 0.355 ± 0.009 | 0.346 ± 0.0078
Fc1ccc(C(OCCN2CCN(CCCc3ccccc3)CC2)c2ccc(F)cc2)cc1 | 0.0433 ± 0.0027 | 0.04027 ± 0.00025 | 0.0453 ± 0.00061 | 0.0419 ± 0.0013 | 0.045 ± 0.00035 | 0.0435 ± 0.00049 | 0.0464 ± 0.00055 | 0.04613 ± 0.00046 | 0.0461 ± 0.00026 | 0.0459 ± 0.00085 | – | 0.235 ± 0.15 | 0.0503 ± 0.0006
CNC(C)(C)Cc1ccccc1 [Mephentermine hemisulfate] | 0.247 ± 0.0094 | 0.303 ± 0.018 | 0.274 ± 0.0032 | 0.224 ± 0.012 | 0.193 ± 0.0098 | 0.138 ± 0.0038 | 0.273 ± 0.036 | 0.433 ± 0.033 | 0.208 ± 0.012 | 0.221 ± 0.0061 | – | 0.402 ± 0.0066 | 0.381 ± 0.03
CC(=O)OC1CN2CCC1CC2 (centres undefined) [Aceclidine Hydrochloride] | 0.257 ± 0.0078 | 0.314 ± 0.0082 | 0.2646 ± 0.0025 | 0.232 ± 0.041 | 0.174 ± 0.0042 | 0.166 ± 0.0076 | 0.22 ± 0.0099 | 0.306 ± 0.013 | 0.204 ± 0.02 | 0.232 ± 0.023 | – | 0.41 ± 0.007 | 0.359 ± 0.031
CC(C)(N)Cc1ccccc1 [Phentermine hydrochloride] | 0.232 ± 0.0076 | 0.288 ± 0.017 | 0.273 ± 0.0063 | 0.199 ± 0.033 | 0.193 ± 0.0084 | 0.138 ± 0.0031 | 0.318 ± 0.043 | 0.297 ± 0.017 | 0.206 ± 0.021 | 0.233 ± 0.014 | 0.603 ± 0.13 | 0.413 ± 0.014 | 0.36 ± 0.0095
O=c1[nH]c2ccccc2n1CCCN1CCC(n2c(=O)[nH]c3cc(Cl)ccc32)CC1 [Domperidone] | 0.129 ± 0.0039 | 0.183 ± 0.0075 | 0.214 ± 0.015 | 0.149 ± 0.0082 | 0.09803 ± 0.00075 | 0.124 ± 0.0039 | 0.1177 ± 0.0011 | 0.176 ± 0.018 | 0.137 ± 0.005 | 0.152 ± 0.0037 | 0.406 ± 0.011 | 0.41 ± 0.0087 | 0.246 ± 0.0035
CN1CCN(C(=O)OC2c3nccnc3C(=O)N2c2ccc(Cl)cn2)CC1 (centres undefined) [Zopiclone] | 0.222 ± 0.0047 | 0.284 ± 0.0071 | 0.246 ± 0.0053 | 0.183 ± 0.011 | 0.18 ± 0.0087 | 0.138 ± 0.0054 | 0.291 ± 0.062 | 0.358 ± 0.056 | 0.194 ± 0.0097 | 0.224 ± 0.04 | – | 0.417 ± 0.009 | 0.357 ± 0.01
